Shown are actives, neighbours in structure and some others; about 1.6% of the full set was active somewhere.
KCNQ2 pot: potentiators of rat KCNQ2 potassium channel. CHO-K1 KCNQ2, FluxOR thallium flux fluorescence; hits give high values. B-score at 10 µM. Potassium voltage-gated channel subfamily KQT member 2 (Rattus norvegicus), O88943. 310,000 compounds, 0.54% hits;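 active means fluorescence ratio B-score at least 3 SD of library B-scores, with initial fluorescence B-score within 3 of them, cut at about 5.3 in these data; same plate scores as AID 2156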;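 further: B-score of peak minus minimum over baseline fluorescence ratio after K+ and Tl+ stimulus; positive B-score means potentiation of KCNQ2 with more thallium influx and brighter signal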
KCNQ2 block: rat KCNQ2 potassium channel inhibitors, primary screen, cell-based, CHO-K1, FluxOR thallium flux, B-score | Potassium voltage-gated channel subfamily KQT member 2 (Rattus norvegicus), O88943 | 20 min; hits give low values | B-score at 10 µM | 310,000 compounds, 1.1% hits | AID 2156, 2009;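 active means fluorescence ratio B-score at most minus 3 library SDs, with starting brightness B-score within 2 library SDs, cut at about -5.5 in these data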
A number is an active result; 0 = inactive; - = no result given.

SMILES	KCNQ2 pot	KCNQ2 block
CCCc1nc2nc(C)c(NS(=O)(=O)c3ccc(C4CCCCC4)cc3)c(=O)n2[nH]1	0	0
CNC(=O)CSc1nc2ccccc2c(=O)n1C1CCCCC1	-	0
CCOc1cc2c(cc1OCC)C(c1ccccc1)N(c1ccccc1)C(=O)C2 (stereo not drawn)	0	0
COc1ccccc1-c1cc(C(=O)N2CCCc3ccccc32)no1	0	-6
CCOC(=O)c1c(-c2ccccc2)oc2ccc(OC(C)C(=O)O)cc12 (stereo not drawn)	-	0
Cc1cccc(OCC(=O)Nc2ccccc2N2CCN(C(=O)C(C)C)CC2)c1C	0	-5.8
CSc1ncc(C(=O)Nc2cccnc2)c(C(F)(F)F)n1	-	0
COc1cc(/C=C/C(=O)NCc2ccccn2)cc(OC)c1OC	0	0
CCCN(/C=N/c1sc2c(c1C#N)CCCCC2)CCC	0	-7.9
CCN(C)Cc1c(C(=O)N2CCc3ccccc3C2)nc2ccc(Cl)cn12	-	0
CCOCc1cn(CC(=O)c2ccc(Cl)cc2)c(C)nc1=N	0	0
COc1ccc(NC(=O)C/C(C)=N/NC(=O)C(=O)NC2CCCCC2)c(OC)c1	0	0
CCNc1ccc(C(=O)OCC(=O)c2cc(C)n(Cc3ccc4c(c3)OCO4)c2C)cc1[N+](=O)[O-]	-	0
CCCCC(=O)Nc1ccc(NCc2ccc(C)s2)cc1	30.1	0
Cc1ccc(C(=O)Nc2cccc(C(=O)O)c2)cc1	0	0
Nc1c(C(=O)c2ccccc2)sc2snc(SCC(=O)c3ccccc3)c12	0	-6
Cc1ccccc1N1CCN(C2CCCN(C(=O)c3cn4cccc(C)c4n3)C2)CC1 (stereo not drawn)	-	0
O=C(CSc1nnc(Cc2cccs2)n1Cc1ccco1)Nc1ccc(Br)cc1	0	-6.7
CCn1c(=O)c2c(nc(SCC(=O)N3CCC(C)CC3)n2C)n(C)c1=O	0	0
Cn1c2ccccc2c(=O)c2c(=O)n(C3CCCCC3)c(-c3ccco3)nc21	6.7	0
c1ccc(CCn2c3ccccc3c3nnc(SCc4ccc5nonc5c4)nc32)cc1	0	-6.15
OCCN1CCN(CC(O)COc2ccc(C34CC5CC(CC(C5)C3)C4)cc2)CC1 (stereo not drawn)	0	-7.08
COCc1cc(C)nc(SCC(=O)Nc2ccccc2C)c1C#N	0	0
Clc1cccc(N/N=C(\Cc2nc3ccccc3[nH]2)c2ccccc2)c1	0	-6.3
O=C(NNC(=O)c1ccc([N+](=O)[O-])cc1C(=O)O)c1ccncc1	0	0
SMILES	KCNQ2 pot	KCNQ2 block
COc1cccc(CNn2cnnc2)c1O	0	-5.6
COc1ccc(C(C)=O)cc1CSc1nc2ccccc2c(=O)n1-c1ccccc1	-	0
COc1ccccc1N1CCN(C(=O)c2ccc(C(C)(C)C)cc2)CC1	-	0
Oc1c(Br)cc(Br)cc1C=NCc1ccccc1	-	0
O=[N+]([O-])c1ccc(Nc2nc(N/N=C\c3ccc4c(c3)OCO4)nc(N3CCCCC3)n2)cc1	0	-5.75
Cc1nn(CC(=O)N2CCC(C(N)=O)CC2)c(=O)c2nn(-c3ccccc3)c(C)c12	0	0
N/C(=N\OC(=O)CSc1ccccc1)c1ccccn1	-	0
Cc1cccc(-n2nc3c(c2NC(=O)CCCl)CSC3)c1	-	0
O=C(Nc1nc(=S)ss1)c1ccc(Cl)cc1Cl	17	0
O=C(CN1CCCCCC1)Nc1ccc(Oc2ccccc2)cc1	9	0
COc1ccc(-c2noc(CSc3nnc(Cc4ccccc4)n3-c3ccc(Cl)cc3)n2)cc1	-	0
CCn1nc(C)c(NC(=O)CC23CC4CC(CC(C4)C2)C3)c1C	21	0
O=C(CSc1nnc(Cc2ccccc2)n1Cc1ccco1)NC12CC3CC(CC(C3)C1)C2	0	-7.7
Cc1onc(-c2ccccc2Cl)c1C(=O)OCC(=O)N1CCN(c2ccccc2)CC1	0	0
Cc1nc2c(c(=O)c3ccccc3n2C)c(=O)n1C1CCCCCC1	0	0
COCCOC(=O)c1c(C)oc2ccc(O)c(CN3CCC(C)CC3)c12	0	0
CC(C)CC(O)(c1ccccc1)C(CN1CCOCC1)c1ccccc1 (stereo not drawn)	-	0
Cc1c(CCOC(=O)c2ccccc2)sc[n+]1Cc1ccccc1	-	0
Cc1ccc(NC(=O)CN2CCCC2)c2c1CC(C)(C)O2	0	0
CCCCn1c(N)c(N(CC(C)C)C(=O)C2CCN(S(=O)(=O)c3ccc(OCC)cc3)CC2)c(=O)[nH]c1=O	-	0
C=CCC1(Cl)C(=O)C(Cl)=C(N2CCOCC2)C1(OC)OC (stereo not drawn)	-	0
CCOc1ccc(S(=O)(=O)N2CCCC(C(=O)N3CCOCC3)C2)cc1Cl (stereo not drawn)	0	0
Cc1cc(C(=O)OC(C(=O)Nc2cccc(C(F)(F)F)c2)c2ccccc2)c(C)o1 (stereo not drawn)	0	-5.81
Cc1cccc(N2CCN(C(=O)c3ccc4c(c3)CCN4S(C)(=O)=O)CC2)c1C	0	0

High-throughput results deposited in PubChem BioAssay by Johns Hopkins Ion Channel Center.
